High-throughput results as filed in PubChem BioAssay.
HIF-2a inh: HIF-2a inhibition | AID 624352 | inhibition, % at 18.8 µM | 360,000 tested, 0.72% active | 786-0 RCC cells HIF-2a reporter, luciferase luminescence, overnight;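 active means inhibition of the luminescence signal of 40% or more relative to plate controls, in a single-dose primary screen at 18.75 µM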
CF NFkB inh: blocks PAF-induced NF-kB reporter in cystic fibrosis cells; KKLEB NF-kB-GFP reporter, GFP fluorescence overnight; inhibition, % at 5 µM; 360,000 tested, 0.86% active;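 active means at least 50% inhibition at 5 µM, scaled per plate between neutral and stimulator controls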;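 further: PAF is a Pseudomonas aeruginosa culture filtrate used as stimulus; plate controls were PAF-stimulated DMSO wells for no effect and unstimulated DMSO wells for full effect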
KKLEB cytotox: reduces viability of KKLEB cystic fibrosis airway cells; KKLEB CF airway cells viability, ATPlite luminescence, overnight; active compounds read low; cells stimulated with P. aeruginosa culture filtrate; AID 602141; 360,000 tested, 0.36% active; activity change (cytotoxicity), % at 5 µM;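 active means corrected activity change at or below -50% at 5 µM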
TWEAK Fn14 block: inhibitors of TWEAK-Fn14 interaction signaling. AID 1159606. inhibition, % at 10 µM. TWEAK-stimulated Fn14 reporter cells, luciferase luminescence, 8 h. 360,000 tested, 2% active; in the data active means inhibition above about 50%
Peg3 prom inh-1: Peg3 promoter activity inhibition; HeLa PEG-Prom luciferase reporter, luminescence, overnight; inhibition, % at 20 µM; 360,000 tested, 1.7% active;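 active means inhibition of at least 50% at 20 µM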
TROY NFkB inh: TROY signaling inhibition; Q293 LMP1-TROYcd NF-kB luciferase reporter, 4 h; inhibition, % at 10 µM; 360,000 tested, 0.98% active; AID 1347056;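 active means compounds whose plate-normalised and pattern-corrected inhibition of the luciferase reporter signal at the single screening dose is 50% or more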
Peg3 prom inh-2: Peg3 promoter inhibition confirmation | shares compounds with Peg3 prom inh-1 | HeLa PEG-Prom luciferase reporter, luminescence, overnight | inhibition, % at 20 µM | 1,300 tested, 84% active | AID 602417;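 active means at 20 µM dose, 40% or more inhibition averaged across four replicates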
* marks the source's active call; other numbers are inactive results; · = not tested or not shown. This is a sample that favours compounds with a hit; in the whole collection about 4% have one here.

SMILES	HIF-2a inh	CF NFkB inh	KKLEB cytotox	TWEAK Fn14 block	Peg3 prom inh-1	TROY NFkB inh	Peg3 prom inh-2
Cc1ccc(S(=O)(=O)CCC(=O)OCC(=O)NC(=O)c2ccccc2)cc1	4.1	16.5	-3.5	8.5	-17.0	-6.6	·
CC1(Cc2cc(Cl)ccc2C(F)(F)F)C(=O)Nc2ccc(OC(F)(F)F)cc21 (stereo not given)	10.0	-13.0	-1.0	10.6	52.0*	20.3	12.7
CC(=O)Nc1ccc(S(=O)(=O)N2CCC(c3nc4c(nnn4Cc4ccccc4Cl)c(=O)[nH]3)CC2)cc1	15.5	4.5	-9.3	-1.1	19.7	-9.2	·
CCc1ccc(OCCNc2cc(N3CCNC(C)C3)ccc2[N+](=O)[O-])cc1 (stereo not given)	-3.8	27.9	-36.1	-69.5	100.4*	-39.5	100.2*
CCN1C(=O)[C@H]2[C@@H](c3ccc(SC4CCCCC4)c(OC)c3)N3CCCC[C@@]3(C(=O)OC)[C@H]2C1=O	19.1	8.9	-0.5	13.1	28.9	-6.3	·
C#CCOCCOCCOCCNc1nc(N2CCN(C(=O)CCCCCCCCCCNC(=O)Cn3cc(CCCCCN)nn3)CC2)nc(N2CCN(C(=O)CCCCCCCCCCNC(=O)[C@H](CO)n3cc(CCCCCN)nn3)CC2)n1	-4.2	0.9	-6.2	-19.2	-7.3	-9.8	·
COC(=O)c1ccc2nc(-c3cccc(N)c3)cn2c1	36.8	-6.2	-6.0	95.0*	68.4*	53.5*	11.1
Cc1ccc(C(=O)N2CCN(c3ccc([N+](=O)[O-])c(NCc4cccnc4)c3)CC2)cc1	14.8	-14.5	3.2	-13.9	56.1*	24.8	48.1*
O=C(CCl)N1c2ccccc2Sc2ccc3ccccc3c21	31.7	25.9	-21.9	3.4	106.9*	9.4	100.1*
COc1ccc2c(c1OC)C(=O)N1c3ccccc3C(=O)N(c3ccccc3F)C21 (stereo not given)	7.2	86.2*	-87.3*	48.7	61.6*	5.7	44.6*
CC(=O)N1CCN(c2cc(-c3ccccc3)nc3cc(-c4cccc(Cl)c4)nn23)CC1	-26.7	6.2	-1.4	54.9*	54.8*	33.6	57.7*
Cc1onc(-c2ccccc2Cl)c1C(=O)Nc1ccc(CN2CCCC2)cc1	11.3	-6.5	8.5	33.1	7.3	·	·
O=C(O)CSc1ncnc2scc(-c3ccccc3)c12	13.7	8.7	5.9	12.1	-142.4	22.2	·
Cc1ccc(-n2c(N)c(C(=O)Nc3c(C)n(C)n(-c4ccccc4)c3=O)c3nc4ccccc4nc32)cc1	-12.6	14.7	-47.2	-5.8	75.7*	11.5	51.3*
COc1ccc(-c2ccc(NC(=O)c3ccc(Br)o3)cc2)nn1	-209.2	-33.6	13.1	7.2	-222.2	-42.5	·
CC(C)CC1C(=O)N(Cc2cn(CCC3OCCO3)nn2)CCS(=O)(=O)N1Cc1ccc(-c2ccc(F)cc2)cc1 (stereo not given)	1.5	13.6	1.8	12.8	50.2*	12.6	55.3*
O=C(c1ccccc1Cc1ccccc1)N1CCN(S(=O)(=O)c2ccccc2Br)CC1	9.7	5.9	-0.1	-5.1	25.6	10.9	·
COc1nc(C)ccc1-c1noc(-c2cccnc2)n1	-207.8	13.8	4.9	-26.6	-209.6	-47.6	·
Cc1nc2ccc3nc(NC(=O)c4ccc5c(c4)OCCO5)sc3c2s1	-82.5	-1.1	1.6	-27.0	-26.7	-38.7	·
Cc1c(CCOC(=O)C23CC4CC(CC(C)(C4)C2)C3)sc[n+]1Cc1ccccc1	0.8	20.2	-14.4	-9.0	3.1	15.4	·
CCc1nc(Nc2ccc(N3CCN(C(C)=O)CC3)cc2)c2oc3ccccc3c2n1	-59.4	-11.2	1.4	35.8	78.7*	2.9	67.7*
Cc1ccc([C@@H]2C[C@H]3[C@@H](CN2S(=O)(=O)c2ccc(C)cc2)C(=O)C[C@@H](c2ccc(C)cc2)N3S(=O)(=O)c2ccc(Cl)cc2)cc1	-1.4	3.1	25.8	-11.3	-0.6	-5.6	·
Cc1nnc(SCc2nnc(-c3cccs3)o2)n1Cc1ccccc1	11.8	-2.0	1.3	7.0	4.0	11.6	·
O=C(NCc1ccccc1)c1c[nH]c2ccc(S(=O)(=O)Nc3ccc4c(c3)OCCO4)cc2c1=O	18.7	3.3	-30.4	2.9	25.2	·	·
CC(=O)n1cc([C@H]2C=C(C(=O)NCc3ccccc3)O[C@@H](OCc3ccc(CO)cc3)C2)c2ccccc21	34.1	13.3	-0.9	12.6	54.5*	-11.2	47.3*
SMILES	HIF-2a inh	CF NFkB inh	KKLEB cytotox	TWEAK Fn14 block	Peg3 prom inh-1	TROY NFkB inh	Peg3 prom inh-2
COc1cccc(N(C(=O)CS(=O)CC(=O)Nc2ccc(F)cc2)C(C(=O)NC2CCCCC2)c2cccs2)c1 (stereo not given)	12.0	-1.4	-10.5	5.6	59.8*	14.8	19.9
O=C(CCCN1C(=O)/C(=C/c2ccccc2Cl)SC1=S)NNC(=O)c1ccc(Cl)cc1	73.3*	4.1	-8.9	53.3*	63.8*	66.3*	44.7*
COc1ccc(NC(=O)CCc2nc3ccccc3s2)c(OC)c1	-25.5	-5.8	0.1	-24.5	-20.1	-0.6	·
CN(C)CCCN1c2ccccc2Sc2ccc3ccccc3c21	-13.8	19.5	6.5	1.8	61.3*	5.6	97.9*
CCN(CC)c1ccc2nc3ccc(N)cc3[n+](-c3ccccc3)c2c1	1.0	-17.7	-8.1	11.0	88.9*	-1.9	72.2*
CC(=O)n1cc(N(C(=O)CCl)c2ccc([N+](=O)[O-])cc2)c2ccccc21	30.5	80.5*	-82.9*	37.0	89.7*	4.9	98.6*
Cc1ccc(/C=C2\SC(=S)N(CCCC(=O)NNC(=O)c3ccccc3O)C2=O)cc1	91.2*	2.3	-5.9	87.2*	80.1*	69.1*	81.6*
O=[N+]([O-])c1ccc(N2CCN(C(=S)Nc3ccccc3)CC2)cc1	4.8	-12.0	7.4	-4.4	2.9	1.3	·
C/C(=N\NC(=O)c1c(C)nc2ccccn12)c1ccc(O)cc1O	4.6	1.0	2.5	-6.1	52.0*	-5.0	59.9*
COc1cc(/C=C2\SC(=Nc3ccccc3OC)NC2=O)ccc1O	16.4	51.1*	-31.1	40.2	64.3*	24.5	67.9*
Cc1cc(C)c(S(=O)(=O)Nc2ccc3c(c2)CCC3)c(C)c1	17.2	24.6	-0.6	37.1	51.1*	19.2	40.7*
CO[C@H]1C=CO[C@@]2(C)Oc3c(C)c(O)c4c(O)c(c(C=NN5CCN(C)CC5)c(O)c4c3C2=O)NC(=O)C(C)=CC=C[C@H](C)[C@H](O)[C@@H](C)[C@@H](O)[C@@H](C)[C@H](OC(C)=O)[C@@H]1C	7.9	7.4	3.7	-17.9	13.1	0.3	·
COC1=C(Br)C(=O)c2nc(C)ccc2C1=O	32.5	3.1	10.7	18.2	107.4*	-10.9	100.0*
COCCCn1c(SCC(=O)Nc2ccc(C)cc2)nc2ccccc2c1=O	5.5	-10.6	5.6	-3.2	20.6	11.9	·
Cc1ccccc1NC(=O)Nc1nc(C(N)Cc2ccccc2)cs1 (stereo not given)	-8.1	7.8	-10.8	-9.9	72.7*	17.3	41.9*
O=C(Cc1cccc(C(F)(F)F)c1)Nc1cc(S(=O)(=O)N2CCOCC2)ccc1N1CCCC1	11.2	-4.5	-4.3	1.0	-4.7	-10.5	·
O=C(COC(=O)c1ccc(F)cc1F)Nc1ccc2c(c1)OCO2	-4.3	-36.4	7.7	-8.6	-18.3	-49.4	·
Cc1cc(-n2c(SCc3ccccc3F)nc3n[nH]c(C)c3c2=N)ccc1Cl	-0.6	-5.5	-4.0	1.3	21.2	2.4	·
